We go through nine compounds from PubChem BioAssay.

Activity calls are given as the source filed them.

This assay in a line: E. coli acrAB mutant growth effects, primary screen, E. coli filamentation inducers, strain DRC39, OD650, 48 h (AID 1179).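 Note: screen aims at cell division blockers that make cells filament.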 The conditions noted are these: E. coli DRC39 delta-acrAB growth, higher = more signal, called active from +8 up or from −8 down.
Take `O=C1C2C=CC(C(O)Cc3ccccc3)N(n3cnnc3)C2C(=O)N1Cc1ccccc1` (centres undefined): the z-score was -1.13 (inactive). The value for `Cc1ccc(S[C@]2(C(=O)NCCCN(C)C)CC(=O)N(Cc3ccccc3C(F)(F)F)[C@@H]2c2ccc(CO)cc2)cc1` was 0.164 (inactive). The result for `COc1cc(C(O)C2C=CC3C(=O)NC(=O)C3N2Nc2ccccn2)cc(OC)c1OC` (centres undefined) reads -0.397 (inactive); that for `C=CCNC(=O)[C@H]1[C@@H]2C(=O)O[C@@H](c3ccccc3)[C@@H](c3ccccc3)N2[C@@H](c2ccccc2OCCO)[C@]12C(=O)Nc1ccc(C#CCC(C(=O)OC)C(=O)OC)cc12`, -0.303 (inactive); that for `COCCOC(=O)N1C(=O)[C@@]2(c3cc(C#CCNC(N)=O)ccc31)[C@H](C(=O)N1CCN(c3ncccn3)CC1)[C@H]1C(=O)O[C@H](c3ccccc3)[C@H](c3ccccc3)N1[C@@H]2c1ccc(OCCO)cc1`, 0.567 (inactive). The value for `CCOC(=O)C[C@H]1[C@H](OC(=O)c2ccc(C(=O)c3ccccc3)cc2)[C@@H](NC(=O)c2ccc3ccccc3c2)c2cc(OCCCO)ccc2N1C(=O)Cc1ccc(OC)cc1` was 0.471 (inactive). As for `C[C@H]1NC(=O)[C@@]23C(=O)N[C@@H](Cc4ccccc4)C2[C@H](C)[C@@]2(C)O[C@H]2C3/C=C/C/C=C\CNC(=O)[C@@H]2CCCN2C1=O` (some centres undefined), the z-score was 0.534 (inactive).

As for `C=C(CCCC)/C(=C/C[C@@H](OC(=O)c1ccncc1)c1ccc(OCCO)cc1)c1cc(C(=O)OC)ccc1OC`, the z-score is 0.868 (inactive).

In the case of `CN1C(=O)C2C=CC(C(O)c3ccc([N+](=O)[O-])cc3)N(N3CCCCC3)C2C1=O` (centres undefined), the z-score was -1.24 (inactive).
